# Only some compounds are listed: those with a hit (about 6.6% of all), similar ones and a draw of the others.
# Bead autofluor – flagged as autofluorescent in microsphere protease counterscreen; compound autofluorescence counterscreen, microsphere flow cytometry; hits give high values; fluorescence intensity (test concentration not listed); hit rate 3.1% among 360,000; in the data active = fluorescence intensity above about 16000; inconclusive = no clear call, values can overlap the other calls
# Anthrax LF inh2 – Bacillus anthracis LF protease inhibitors, primary screen, biochemical, multiplex microsphere, MLPCN library. inhibition, % at 10 µM. hit rate 0.12% among 360,000. multiplex microsphere protease cleavage assay; also: plate controls were buffer without enzyme for full effect and enzyme alone for no effect
# Target sequence (P15917 whole entry, looked up): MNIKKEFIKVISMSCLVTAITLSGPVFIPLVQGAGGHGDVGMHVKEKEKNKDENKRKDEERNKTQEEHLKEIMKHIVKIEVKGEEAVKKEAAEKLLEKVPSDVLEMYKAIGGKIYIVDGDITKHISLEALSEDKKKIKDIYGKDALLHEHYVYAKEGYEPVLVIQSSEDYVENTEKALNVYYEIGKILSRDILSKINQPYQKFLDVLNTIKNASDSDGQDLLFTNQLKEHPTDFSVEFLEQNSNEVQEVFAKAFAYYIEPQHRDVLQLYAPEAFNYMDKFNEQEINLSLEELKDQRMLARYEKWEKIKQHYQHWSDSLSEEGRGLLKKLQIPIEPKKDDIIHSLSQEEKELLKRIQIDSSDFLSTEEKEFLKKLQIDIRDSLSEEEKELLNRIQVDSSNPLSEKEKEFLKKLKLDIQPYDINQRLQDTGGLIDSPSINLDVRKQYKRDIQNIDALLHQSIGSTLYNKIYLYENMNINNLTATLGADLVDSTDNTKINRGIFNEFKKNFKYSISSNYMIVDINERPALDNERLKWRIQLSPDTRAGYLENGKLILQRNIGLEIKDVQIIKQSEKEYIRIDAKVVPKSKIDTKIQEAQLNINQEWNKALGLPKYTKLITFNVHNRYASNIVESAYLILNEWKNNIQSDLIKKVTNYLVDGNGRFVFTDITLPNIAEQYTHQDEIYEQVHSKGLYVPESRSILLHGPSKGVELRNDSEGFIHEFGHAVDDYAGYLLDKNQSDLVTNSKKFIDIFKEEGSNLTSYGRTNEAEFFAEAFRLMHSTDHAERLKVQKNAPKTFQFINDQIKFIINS
# BoNT-F LC inh – BoNT/F light chain protease inhibitors, primary screen, biochemical, flow cytometry, MLPCN library | Botulinum neurotoxin type F light chain protease (Clostridium botulinum) | Multiplex microsphere protease cleavage assay | hit rate 0.22% among 360,000 | AID 588497, 2011 | inhibition, % at 10 µM; in the data active = inhibition above about 35%, passing the limit was not always enough; inconclusive = no clear call, values can overlap the other calls; also: plate controls were buffer without enzyme for full effect and enzyme alone for no effect
# BoNT A protease – BoNT/A light chain protease inhibitors, primary screen, biochemical, flow cytometry, MLPCN library; hit rate 0.17% among 360,000; inhibition, % at 10 µM; Botulinum neurotoxin type A light chain protease (Clostridium botulinum A str. ATCC 3502); AID 588499, 2011; multiplex microsphere protease substrate cleavage; also: plate controls were buffer without enzyme for full effect and enzyme alone for no effect
# Mtb FBA inh – Mtb FBA enzyme inhibitors, primary screen, biochemical, fluorescence, strain H37Rv; purified M. tuberculosis FBA, fluorescence read-out; inhibition, % at 1 µM; hit rate 2.3% among 360,000; in the data active = inhibition above about 27%;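 also: 0% = vehicle and 100% = reference inhibitor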
# GDH-TPI inh – GDH-TPI coupling enzyme inhibitors, primary screen, artefact control for M. tuberculosis FBA inhibitor project, biochemical, absorbance, full deck | GDH-TPI coupled enzyme counterscreen, NADH absorbance | inhibition, % at 4.8 µM | hit rate 1.2% among 360,000; in the data active = inhibition above about 30%;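 also: 0% = DMSO wells and 100% = wells lacking the enzyme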
# * = called active by the depositor; ? = inconclusive; . = no result given; + = active, no number. Rule as the data show it, unless noted: active = inhibition above about 30%; inconclusive = no clear call, values can overlap the other calls; inactive = below that.
SMILES,Bead autofluor,Anthrax LF inh2,BoNT-F LC inh,BoNT A protease,Mtb FBA inh,GDH-TPI inh
Cc1ccc(NC(=O)C(C)C(=O)Nc2ccc(C)cc2)cc1,4833,-5,0,0,4,-1
Cc1cccc(CN(C)C)c1OC(=O)N(C)C,20578*,-2,6,?,-1,8
O=C(CSc1ncn(-c2ccccc2)n1)Nc1ccc2c(c1)OCO2,10774,-6,-12,-1,3,-5
Cn1c(N)c(S(=O)(=O)N2CCN(c3ccccc3)CC2)c(=O)n(C)c1=O,2691,-1,-6,0,1,-1
O=C1NC(c2ccccc2)=C(c2ccc3ccccc3n2)C(c2ccccc2)N1 (configuration not stated),2509,-2,-2,0,-2,9
COc1cc(S(=O)(=O)Nc2cccc(C(=O)O)c2)c(OC)cc1Cl,20274*,0,6,?,2,0
O=C(NN=Cc1cc(Cl)ccc1[N+](=O)[O-])c1ccco1,3204,2,-4,0,1,9
CCn1c(=O)cc(OCC(=O)Nc2ccc3c(c2)OCCO3)c2ccccc21,19914*,-5,1,1,-1,-11
Cc1cc(OCC(=O)N2CCC(C(=O)O)(c3ccccc3)CC2)c2c(C)c(C)c(=O)oc2c1,5418,2,-3,0,64*,-1
O=C(Nc1ccccc1C(F)(F)F)c1cccnc1,3951,-4,-2,-1,-2,5
O=C(C1CCCO1)N1CCN(S(=O)(=O)c2ccc(Cl)cc2)CC1 (configuration not stated),5359,-2,4,1,0,0
Cc1ccc(SCCC(=O)Nc2nccs2)cc1,5651,-7,-15,0,4,4
CS(=O)(=O)Nc1ccc(C(=O)Nc2ccc3c(c2)OCCO3)cc1,20301*,1,2,1,.,.
O=C(Cn1cnc2c(cnn2-c2ccccc2Cl)c1=O)N1CCc2ccccc21,21755*,-1,6,3,1,-3
COCC(=O)Nc1ccc(S(=O)(=O)NCCc2ccccc2)cc1,16357*,-1,-2,0,-1,13
CN(C)C(=S)NC(=S)Nc1ccc2ccccc2c1,3715,-6,-15,0,6,15
COc1ccc(-c2nn3c(-c4ccccn4)nnc3s2)cc1OC,19421*,1,2,?,7,22
CCCC(=O)Nc1c(-c2cccs2)c(=O)c2ccccc2n1C,21477*,0,-1,2,0,10
CCc1cccc(NC(=O)C2CCCN2S(=O)(=O)c2ccccc2C(F)(F)F)c1 (configuration not stated),5502,5,22,2,0,1
O=C(CSc1ncn(-c2ccccc2)n1)Nc1ccc(Br)cn1,21921*,-1,-1,1,0,-1
O=C(Cc1ccc(Cl)cc1)Nc1ccc(C(=O)N2CCOCC2)cc1,3337,-8,1,0,1,0
Cc1ccc2c(c1)CCCN2C(=O)C1CCCO1 (configuration not stated),22991*,-2,-2,-3,-3,-2
CC(C)(C)c1cc(NC(=O)C2(C)CCN2C(=O)C2(c3ccccc3)CC2)no1 (configuration not stated),2862,-2,2,0,1,9
Cc1cc(NS(=O)(=O)c2ccc(CC(C)C)cc2)no1,18585*,-2,3,3,2,-1
CCOC(=O)Cn1nc(C)n(-c2c(C)cccc2C)c1=O,3968,-2,-2,0,-1,-8
SMILES,Bead autofluor,Anthrax LF inh2,BoNT-F LC inh,BoNT A protease,Mtb FBA inh,GDH-TPI inh
CC(C)COP(=O)(c1ccc(N(C)C)cc1)C(O)c1ccccn1 (configuration not stated),10074,1,5,1,4,-10
NC(=S)N=Nc1c(O)[nH]c2ccc(F)cc12,2538,-2,-2,1,0,28
COc1ccc(S(=O)(=O)N(CC(=O)NCc2ccco2)c2ccccc2)cc1,19214*,1,2,?,2,-7
O=C(/C=C\Nc1ccc(S(=O)(=O)Nc2ncccn2)cc1)c1cccc2ccccc12,3654,4,1,1,4,55*
CCn1cc(C=C2C(=O)c3ccccc3C2=O)c2ccccc21,3399,34*,19,70*,-4,-2
CCN(C(=O)c1ccco1)C1C2CC3CC(C2)CC1C3 (configuration not stated),4202,0,9,2,1,7
Cc1cccc(C(=O)N2CCN(c3ccc(N4CCOCC4)nn3)CC2)c1,5278,-1,-4,1,21,1
Clc1ccc(Cn2c(-c3cccnc3Cl)nc3ccccc32)c(Cl)c1,21985*,-1,2,?,1,-4
Cc1cccn2c(=O)c3cc(S(=O)(=O)c4ccc(Br)cc4)c(=N)n(C4CCCC4)c3nc12,5274,1,3,3,0,-4
Cc1c(O)ccc(C(=O)COc2ccccc2F)c1O,?,-12,14,2,2,22
COc1ccc(C2C(=O)N(C3CCCCC3)CC(=O)N2CCc2ccccc2)cc1OC (configuration not stated),21105*,-1,-5,-3,-1,-8
CN(C)c1ccc(C(=O)Nc2nnc(-c3ccc(Cl)cc3)o2)cc1,4695,-12,-7,1,5,35*
O=C(CN1CCN(Cc2ccccc2Cl)CC1)N/N=C/c1cccs1,3915,1,?,-4,0,-2
CCOc1ccc(OCC)c(-c2c(=O)n(OCc3ccccc3Br)c3ccccc3[n+]2[O-])c1,22784*,1,-3,0,-1,7
O=C(CCNC(=O)c1ccco1)NCCc1ccc(Cl)cc1,?,-1,-6,-4,4,8
O=C(N/N=C/c1ccc(O)cc1)c1ccc(COc2cc(Cl)ccc2Cl)o1,5796,4,2,1,1,35*
COC1=C/C(=C/c2c(N)n3cc(C)sc3nc2=O)C=CC1=O,4949,14,22,6,-6,10
CC(C)OCCCNC(=O)c1ccncc1,18964*,2,3,2,2,-5
Cc1ccsc1C(=O)NC(C)c1ccccc1 (configuration not stated),4193,15,-15,-6,1,3

# Source: PubChem (several laboratories)
